# According to ChEMBL document CHEMBL3988442, “University of Dundee, Small-Polar-MMV Screening Library” (2021):
# Target: T1, Methionyl-tRNA synthetase, putative (Leishmania donovani (strain BPK282A1)) (UniProt E9BF75)
# T1 sequence (whole entry): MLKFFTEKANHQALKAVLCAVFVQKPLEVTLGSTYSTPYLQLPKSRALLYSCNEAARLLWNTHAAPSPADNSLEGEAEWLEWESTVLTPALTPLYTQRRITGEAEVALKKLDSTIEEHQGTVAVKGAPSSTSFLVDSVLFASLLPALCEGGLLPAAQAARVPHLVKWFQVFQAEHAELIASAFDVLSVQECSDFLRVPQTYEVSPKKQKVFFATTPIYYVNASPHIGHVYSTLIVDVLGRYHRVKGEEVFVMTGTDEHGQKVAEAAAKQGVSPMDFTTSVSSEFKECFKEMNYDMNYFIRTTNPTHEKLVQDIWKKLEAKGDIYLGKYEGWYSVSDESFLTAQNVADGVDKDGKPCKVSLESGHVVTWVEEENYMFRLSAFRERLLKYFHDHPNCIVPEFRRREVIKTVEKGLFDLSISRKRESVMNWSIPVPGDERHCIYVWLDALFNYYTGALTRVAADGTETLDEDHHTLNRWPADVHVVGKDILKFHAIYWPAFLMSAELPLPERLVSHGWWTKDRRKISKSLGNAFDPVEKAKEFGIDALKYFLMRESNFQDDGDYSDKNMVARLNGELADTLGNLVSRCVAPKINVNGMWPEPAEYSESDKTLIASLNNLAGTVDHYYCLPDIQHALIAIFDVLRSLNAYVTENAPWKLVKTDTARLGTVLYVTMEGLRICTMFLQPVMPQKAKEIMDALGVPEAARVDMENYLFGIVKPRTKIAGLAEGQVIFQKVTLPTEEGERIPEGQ
# Assay: Leishmania donovani Methionine tRNA synthetase (LdMetRS):v7. Dose response assay
# Format: functional
# Parameters: conc 80 nM, time 150 minutes
smiles,measurement,setting,value
COCCNc1ccc2ncc(-c3ccc4onc(N)c4c3)n2n1,PXC50,MAX_EFFECT 3.125,< 4
same,PXC50,MAX_EFFECT 3.947368421,< 4
COCCN1CCN(c2ccc3ccc(C(=O)NC4CC4)cn23)CC1,PXC50,MAX_EFFECT 43.53741497,< 4
same,PXC50,MAX_EFFECT 48.22429907,< 4
CCNC(=O)C1CCCN(c2nc(C)nc3sc4c(c23)CCC4)C1 (stereo not drawn),PXC50,MAX_EFFECT 7.25388601,< 4
same,PXC50,MAX_EFFECT 9.574468085,< 4
CN(CCO)c1nc(-c2cccs2)nc2sc3c(c12)CCCC3,PXC50,MAX_EFFECT 31.46666667,< 4
same,PXC50,MAX_EFFECT 36.50793651,< 4
Nc1cc(C(=O)O)c(Cl)cc1Cl,PXC50,MAX_EFFECT 6.695464363,< 3
same,PXC50,MAX_EFFECT 9.69581749,< 3
COCCNc1nc(-n2nc(C)cc2C)nc2sc3c(c12)CCCC3,PXC50,"BOTTOM 1.301145561, HILLSLOPE 1.464534306, MAX_EFFECT 52.38095238, TOP 100.0",4.33
same,PXC50,"BOTTOM -0.0791, HILLSLOPE 1.372664479, MAX_EFFECT 81.02766798, TOP 100.0",4.48
CCc1nc(NCc2ccccn2)c2cc(C)sc2n1,PXC50,MAX_EFFECT 5.651105651,< 4
same,PXC50,MAX_EFFECT 6.030150754,< 4
O=C(NCC1CCCCC1)c1cc(=O)c2cc(F)cc(O)c2o1,PXC50,MAX_EFFECT 5.56621881,< 4
same,PXC50,MAX_EFFECT 11.64274322,< 4
Cc1nc(N2CCC(C)CC2)c2ccsc2n1,PXC50,MAX_EFFECT 9.848484848,< 4
same,PXC50,MAX_EFFECT 11.2244898,< 4
O=C(NCC1CCCCC1)c1cc(=O)c2cc(O)ccc2o1,PXC50,MAX_EFFECT 0.575815739,< 4
same,PXC50,MAX_EFFECT 4.306220096,< 4
FC1(F)CCN(c2ccccc2)CC12CCN(c1ncccn1)C2 (stereo not drawn),PXC50,MAX_EFFECT 8.920187793,< 4
same,PXC50,MAX_EFFECT 12.40740741,< 4
Cc1cc2c(N3CCOCC3)nc(-c3cccnc3)nc2s1,PXC50,MAX_EFFECT 2.18579235,< 4
same,PXC50,MAX_EFFECT 5.347593583,< 4
OB1OC(CN2CCOCC2)c2ccccc21 (stereo not drawn),PXC50,MAX_EFFECT 9.245283019,< 4
same,PXC50,MAX_EFFECT 9.589041096,< 4
Cc1ccc(-c2cc(C(F)(F)F)nc(NCCN(C)C)n2)cc1,PXC50,MAX_EFFECT 8.163265306,< 4
same,PXC50,MAX_EFFECT 8.333333333,< 4
Cc1nc(NC(C(=O)O)C(C)C)c2c3c(sc2n1)CCC3 (stereo not drawn),PXC50,MAX_EFFECT 7.537688442,< 4
same,PXC50,MAX_EFFECT 7.616707617,< 4
O=C1CC[C@@H](COc2cccc(F)c2Oc2ccc(Cl)cc2)N1,PXC50,MAX_EFFECT 7.462686567,< 4
same,PXC50,MAX_EFFECT 9.316770186,< 4
CCc1cc2c(NC(CC(C)C)C(=O)O)nc(C)nc2s1 (stereo not drawn),PXC50,MAX_EFFECT 8.0,< 4
same,PXC50,MAX_EFFECT 13.22751323,< 4
Cc1nc(NC(CC(C)C)C(=O)O)c2c3c(sc2n1)CCC3 (stereo not drawn),PXC50,MAX_EFFECT 14.004914,< 4
same,PXC50,MAX_EFFECT 14.57286432,< 4
FC1(F)CCN(Cc2ccncc2)CC12CCN(c1cccnc1)C2 (stereo not drawn),PXC50,MAX_EFFECT 5.981308411,< 4
same,PXC50,MAX_EFFECT -0.453514739,< 4
O=C(c1c[nH]cn1)N1CCC(F)(F)C2(CCN(c3ccccn3)C2)C1 (stereo not drawn),PXC50,MAX_EFFECT 10.79812207,< 4
same,PXC50,MAX_EFFECT 12.40740741,< 4
CCN1c2ccc(-c3cncn3CCCn3ccnc3C)cc2CC1C (stereo not drawn),PXC50,MAX_EFFECT 36.73469388,< 4
same,PXC50,MAX_EFFECT 44.48598131,< 4
CCc1nc(NCCO)c2c3c(sc2n1)CCC3,PXC50,MAX_EFFECT 3.274559194,< 4
same,PXC50,MAX_EFFECT 5.852417303,< 4
Cc1nc(N2CCN(CCO)CC2)c2c(-c3ccccc3)csc2n1,PXC50,MAX_EFFECT 6.12244898,< 4
same,PXC50,MAX_EFFECT 9.848484848,< 4
CS(=O)(=O)N1CCN(c2ccc3ccc(C(=O)NCC4CCCO4)cn23)CC1 (stereo not drawn),PXC50,"BOTTOM -3.857720999, HILLSLOPE 1.705839216, MAX_EFFECT 57.40402194, TOP 63.01150798",4.63
same,PXC50,"BOTTOM -4.829130924, HILLSLOPE 1.927262902, MAX_EFFECT 52.15311005, TOP 54.22060795",4.86
Cc1nc(NC(Cc2ccccc2)C(=O)O)c2c3c(sc2n1)CCCC3 (stereo not drawn),PXC50,MAX_EFFECT 23.07692308,< 4
same,PXC50,MAX_EFFECT 25.24509804,< 4
Cc1sc2nc(CCN)nc(N3CCN(S(C)(=O)=O)CC3)c2c1C,PXC50,MAX_EFFECT 9.660574413,< 4
same,PXC50,MAX_EFFECT 10.96605744,< 4
CC(C)(N)c1cc(Cl)cc(Cl)c1,PXC50,MAX_EFFECT 14.47084233,< 3
same,PXC50,MAX_EFFECT 21.86311787,< 3
Cc1nc(N2CCCCC2)c2c(-c3cccs3)csc2n1,PXC50,MAX_EFFECT 30.98236776,< 4
same,PXC50,MAX_EFFECT 31.29770992,< 4
CCc1nc(N2CCN(c3ccccn3)CC2)c2c3c(sc2n1)CCC3,PXC50,MAX_EFFECT 39.95098039,< 4
same,PXC50,MAX_EFFECT 40.86538462,< 4
